# Test results from PubChem BioAssay (EPA / NIEHS).
# Results filed as inconclusive are left out. Activity calls are given as the source filed them. The calls were made as follows, unless noted: active = hit-call score of the fitted dose curve at least 0.9, where 1 is the maximum; inconclusive = response in the unintended direction; inactive = score below 0.9.
# How the values were obtained:
# TIMP1, TIMP1 (gene 7076) = assay: LTEA_HepaRG_TIMP1: Life Technologies and Expression Analysis (LTEA) Assay for TIMP1 using HepaRG (AID 2283534; active = hit-call score of the fitted dose curve at least 0.9, where 1 is the maximum; inactive = score below 0.9;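 also: TaqMan qRT-PCR signal normalized to ACTB GAPDH and POLR2A housekeeping genes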); details: mRNA level, 48 h; actives raise or lower the signal
# In short: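 Differentiated human HepaRG cells in serum-free induction medium were exposed 48 h to chemicals (8 half-log concentrations, top 100 uM, 0.5% DMSO). TIMP1 mRNA was quantified by TaqMan qRT-PCR, normalized to ACTB/GAPDH/POLR2A; bidirectional fit versus DMSO.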
# [1] = read-out: Tumor necrosis factor receptor 1 (TNFRSF1A), TNFRSF1A (gene 7132); assay: LTEA_HepaRG_TNFRSF1A: Life Technologies and Expression Analysis (LTEA) Assay for Tumor necrosis factor receptor 1 (TNFRSF1A) using HepaRG (AID 2283535; active = hit-call score of the fitted dose curve at least 0.9, where 1 is the maximum; inactive = score below 0.9); details: mRNA level, 48 h; actives raise or lower the signal
# In short: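 Differentiated human HepaRG cells were exposed in duplicate for 48 h in serum-free induction medium to eight concentrations (top 100 uM, half-log steps, 0.5% DMSO). TNFRSF1A mRNA was quantified by qRT-PCR, normalized to ACTB, GAPDH and POLR2A, then fitted bidirectionally against DMSO.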
# [2] = read-out: Thyroid Hormone Responsive (THRSP), THRSP (gene 7069); assay: LTEA_HepaRG_THRSP: Life Technologies and Expression Analysis (LTEA) Assay for Thyroid Hormone Responsive (THRSP) using HepaRG (AID 2283536; active = hit-call score of the fitted dose curve at least 0.9, where 1 is the maximum; inactive = score below 0.9); details: mRNA level, 48 h; actives raise or lower the signal
# In short: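 THRSP transcript quantified by Fluidigm qRT-PCR against three housekeeping genes after 48 h chemical exposure of HepaRG cells in serum-free induction medium; eight-point half-log series, top 100 uM, 0.5% DMSO vehicle, duplicate wells.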
# [3] = read-out: Cellular tumor antigen p53 (Homo sapiens) (UniProt P04637); assay: LTEA_HepaRG_TP53: Life Technologies and Expression Analysis (LTEA) Assay for Tumor Protein P53 (TP53) using HepaRG (AID 2283537; active = hit-call score of the fitted dose curve at least 0.9, where 1 is the maximum; inactive = score below 0.9); details: mRNA level, 48 h; actives raise or lower the signal
# In short: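 Read-out is TP53 transcript level by microfluidic qRT-PCR, normalised to three housekeeping genes and fitted bidirectionally against DMSO. Human HepaRG cells received compounds for 48 h, highest concentration 100 uM.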
# [4] = read-out: UDP glucuronosyltransferase (UGT1A1), UGT1A1 (gene 54658); assay: LTEA_HepaRG_UGT1A1: Life Technologies and Expression Analysis (LTEA) Assay for UDP glucuronosyltransferase (UGT1A1) using HepaRG (AID 2283538; active = hit-call score of the fitted dose curve at least 0.9, where 1 is the maximum; inactive = score below 0.9); details: mRNA level, 48 h; actives raise or lower the signal
# In short: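 mRNA induction or loss of UGT1A1, by TaqMan qRT-PCR, in duplicate HepaRG wells after 48 h exposure to half-log dilutions topping at 100 uM; DMSO (0.5%) served as baseline.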
# [5] = read-out: UDP glucuronosyltransferase (UGT1A6), UGT1A6 (gene 54578); assay: LTEA_HepaRG_UGT1A6: Life Technologies and Expression Analysis (LTEA) Assay for UDP glucuronosyltransferase (UGT1A6) using HepaRG (AID 2283539; active = hit-call score of the fitted dose curve at least 0.9, where 1 is the maximum; inactive = score below 0.9); details: mRNA level, 48 h; actives raise or lower the signal
# In short: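 Human HepaRG cells were dosed for 48 h in serum-free induction medium with 0.5% DMSO vehicle, eight-point half-log series from 100 uM, in duplicate. UGT1A6 mRNA was measured by qRT-PCR, normalized to ACTB, GAPDH, POLR2A, and fitted bidirectionally against DMSO.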
# [6] = read-out: X-box binding protein 1 (XBP1), XBP1 (gene 7494); assay: LTEA_HepaRG_XBP1: Life Technologies and Expression Analysis (LTEA) Assay for X-box binding protein 1 (XBP1) using HepaRG (AID 2283540; active = hit-call score of the fitted dose curve at least 0.9, where 1 is the maximum; inactive = score below 0.9); details: mRNA level, 48 h; actives raise or lower the signal
# In short: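 Differentiated human HepaRG cells in serum-free induction medium were exposed in duplicate for 48 h to eight half-log concentrations up to 100 uM in 0.5% DMSO. XBP1 mRNA was quantified by qRT-PCR, normalised to ACTB, GAPDH and POLR2A, with bidirectional fitting against DMSO.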
# [7] = LTEA_HepaRG_LDH_cytotoxicity: Cytotoxicity Assessment in the Life Technologies and Expression Analysis (LTEA) Assay (AID 2283563);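 as to AC50: LDH activity released into spent culture medium as a marker of cell death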
# In short: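 Differentiated human HepaRG cells, plated 48 h beforehand, were switched to serum-free induction medium and exposed for 48 h to eight half-log concentrations (top 100 uM) in 0.5% DMSO. LDH was measured in spent medium; activity was fitted relative to DMSO vehicle.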
# [8] = ATG_XTT_Cytotoxicity: Cytotoxicity Assessment in the Attagene TRANS-FACTORIAL HepG2 Assay (AID 2283584)
# In short: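 HepG2 human liver cells, transiently transfected with multiple GAL4-UAS reporter units, were dosed and read at 24 h by XTT as cell number. Loss of signal was fitted relative to DMSO negative control baseline.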
# [9] = TOX21_p53_BLA_p2_viability: Viability Assessment in the Tox21 HCT-116 p53 Agonism Beta-lactamase Assay, Phase 2 (AID 2283591);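 also: compound exposure lasted 16 h at 37 °C; actives lower the ATP signal meaning cytotoxicity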
# In short: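 Cytotoxicity readout: CellTiter-Glo ATP luminescence, 30 min at room temperature, after the beta-lactamase read. Cells were HCT116 exposed 16 h at 37C to compounds pin-transferred at 217-fold dilution from DMSO stocks.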
# [10] = molecular target: Cellular tumor antigen p53 (Homo sapiens) (UniProt P04637); assay: TOX21_p53_BLA_p2_ratio: Tox21 HCT-116 p53 Agonism Beta-lactamase Assay, Ratio, Phase 2 (AID 2283592)
# Cellular tumor antigen p53 (Homo sapiens), sequence (P04637 whole entry, looked up): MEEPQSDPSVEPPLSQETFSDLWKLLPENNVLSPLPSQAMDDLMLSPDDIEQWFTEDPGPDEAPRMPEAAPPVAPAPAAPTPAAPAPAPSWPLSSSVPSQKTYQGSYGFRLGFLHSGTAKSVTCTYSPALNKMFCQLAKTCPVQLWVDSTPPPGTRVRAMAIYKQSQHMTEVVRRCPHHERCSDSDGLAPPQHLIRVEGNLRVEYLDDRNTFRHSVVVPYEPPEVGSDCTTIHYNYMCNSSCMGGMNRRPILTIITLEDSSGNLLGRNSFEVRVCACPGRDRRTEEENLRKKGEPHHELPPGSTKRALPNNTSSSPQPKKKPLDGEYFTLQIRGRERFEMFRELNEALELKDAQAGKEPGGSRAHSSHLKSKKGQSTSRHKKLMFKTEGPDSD
# In short: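 Ratio endpoint: beta-lactamase cleavage of CCF4-AM, blue (460 nm) over green (530 nm). HCT116 reporter line; 16 h treatment, 37C; substrate 2 h RT.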
# [11] = TOX21_p53_BLA_p3_viability: Viability Assessment in the Tox21 HCT-116 p53 Agonism Beta-lactamase Assay, Phase 3 (AID 2283593);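 also: cells exposed to compound for 16 h before reading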
# In short: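 Cellular ATP was quantified by CellTiter-Glo luminescence, read after 30 min at room temperature. Beforehand, HCT116 cells (4000/well) received compound 5 h post-seeding, 217-fold diluted from DMSO, then incubated 16 h at 37C.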
# [12] = molecular target: Cellular tumor antigen p53 (Homo sapiens) (UniProt P04637); assay: TOX21_p53_BLA_p3_ratio: Tox21 HCT-116 p53 Agonism Beta-lactamase Assay, Ratio, Phase 3 (AID 2283596)
# In short: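 Cells were seeded at 4000/well, rested 5 h at 37C, then dosed with DMSO compound solutions (217-fold dilution) for 16 h. CCF4-AM substrate was loaded for 2 h at room temperature, and the 460/530 nm emission ratio was fitted for gain of signal versus DMSO.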
# [13] = TOX21_p53_BLA_p4_viability: Viability Assessment in the Tox21 HCT-116 p53 Agonism Beta-lactamase Assay, Phase 4 (AID 2283597);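 also: hits lower the luminescence signal meaning cytotoxicity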
# In short: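 Cytotoxicity was inferred from loss of CellTiter-Glo luminescence. HCT116 cells had been dosed with compounds after 5 h plating, incubated 16 h at 37C and 5% CO2, and exposed to the CCF4-AM substrate for 2 h.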
# [14] = molecular target: Cellular tumor antigen p53 (Homo sapiens) (UniProt P04637); assay: TOX21_p53_BLA_p5_ratio: Tox21 HCT-116 p53 Agonism Beta-lactamase Assay, Ratio, Phase 5 (AID 2283599)
# In short: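 Beta-lactamase reporter ratio (blue 460 nm over green 530 nm, 405 nm excitation) after 2 h CCF4-AM loading, in HCT-116 cells exposed 16 h at 37 C to compounds pinned at 217-fold dilution. Increases relative to DMSO baseline scored.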
# [15] = TOX21_p53_BLA_p5_viability: Viability Assessment in the Tox21 HCT-116 p53 Agonism Beta-lactamase Assay, Phase 5 (AID 2283600)
# In short: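 Luciferase-coupled ATP quantitation of cells treated for 16 h (37C, 5% CO2) with test chemicals delivered in DMSO via a 217-fold dilution; 4000 cells/well; reagent incubated 30 min at room temperature before luminescence reading.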
# [16] = Tanguay_ZF_120hpf_MORT_legacy: (Legacy) Oregon State University Tanguay Lab 120 Hour Post-fertilization zebrafish Assay for Mortality (AID 2283633);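 as to AC50: fitted as increase in binary mortality versus DMSO negative control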
# In short: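 Dechorionated Tropical 5D wild-type zebrafish embryos, one per well from 6 hpf, were statically exposed at 28C in the dark until 120 hpf (0.64% DMSO final). Mortality was scored as present/absent by brightfield microscopy, fitted positively versus DMSO.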
# [17] = Tanguay_ZF_120hpf_YSE_legacy: (Legacy) Oregon State University Tanguay Lab 120 Hour Post-fertilization zebrafish Assay for Yolk Sac Edema (AID 2283634);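 as to AC50: actives raise the incidence of yolk sac edema above the DMSO baseline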
# In short: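 Tropical 5D wild-type embryos, dechorionated with pronase at 4 hpf, were exposed singly from 6 hpf to 120 hpf under static, sealed, dark conditions at 28C with 0.64% DMSO final. Yolk sac edema was scored present/absent by brightfield microscopy.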
# [18] = Tanguay_ZF_120hpf_AXIS_legacy: (Legacy) Oregon State University Tanguay Lab 120 Hour Post-fertilization zebrafish Assay for Body Axis Malformation (AID 2283635);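 as to AC50: potency for an increased fraction of larvae scored with body axis malformation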
# In short: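 Tropical 5D wild-type zebrafish embryos, dechorionated with pronase at 4 hpf, were placed singly in wells at 6 hpf and exposed statically to test chemical (0.64% DMSO final) at 28C until 120 hpf, then scored by brightfield for body axis defects.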
structure (smiles),measurement,setting,value
C1=Cc2cccc3cccc1c23,outcome,"TIMP1, TIMP1 (gene 7076)",inactive
same,outcome,[1],inactive
same,outcome,[2],inactive
same,outcome,[3],inactive
same,outcome,[4],inactive
same,outcome,[5],inactive
same,outcome,[6],inactive
same,outcome,[7],inactive
same,outcome,[8],inactive
same,outcome,[9],inactive
same,outcome,[10],inactive
same,outcome,[11],inactive
same,outcome,[12],inactive
same,outcome,[13],inactive
same,outcome,[14],inactive
same,outcome,[15],inactive
same,outcome,[16],inactive
same,outcome,[17],inactive
same,outcome,[18],inactive
COC(=O)c1ccccc1N,outcome,"TIMP1, TIMP1 (gene 7076)",inactive
same,outcome,[1],inactive
same,outcome,[2],inactive
same,outcome,[3],inactive
same,outcome,[4],inactive
same,outcome,[5],inactive
same,outcome,[6],inactive
same,outcome,[7],inactive
same,outcome,[8],inactive
same,outcome,[10],inactive
same,outcome,[11],inactive
same,outcome,[12],inactive
same,outcome,[15],inactive
same,outcome,[17],inactive
same,outcome,[18],inactive
[O-][Cl+]O,outcome,"TIMP1, TIMP1 (gene 7076)",inactive
same,outcome,[1],inactive
same,outcome,[2],inactive
same,outcome,[3],inactive
same,outcome,[4],inactive
same,outcome,[5],inactive
same,outcome,[6],inactive
same,outcome,[7],inactive
same,outcome,[8],inactive
same,outcome,[10],inactive
same,outcome,[14],inactive
same,outcome,[15],inactive
same,outcome,[17],inactive
same,outcome,[18],inactive
CO[C@@H]1[C@H](OC(=O)NC(=O)CCl)CC[C@]2(CO2)[C@H]1[C@@]1(C)O[C@@H]1CC=C(C)C,outcome,"TIMP1, TIMP1 (gene 7076)",inactive
same,outcome,[1],inactive
same,outcome,[2],inactive
same,outcome,[3],inactive
same,outcome,[4],inactive
same,outcome,[5],inactive
same,outcome,[6],inactive
same,outcome,[7],inactive
same,outcome,[8],inactive
same,outcome,[11],inactive
same,outcome,[12],inactive
same,outcome,[13],inactive
same,outcome,[14],inactive
same,outcome,[16],inactive
same,AC50,[17],0.0035 µM (active)
same,outcome,[18],inactive
O=C(O)C1C2CCC(O2)C1C(=O)O (stereo unspecified),outcome,"TIMP1, TIMP1 (gene 7076)",inactive
same,outcome,[1],inactive
same,AC50,[2],34.7 µM (active)
same,outcome,[3],inactive
same,AC50,[4],50 µM (active)
same,outcome,[5],inactive
same,outcome,[6],inactive
same,AC50,[7],75.1 µM (active)
same,outcome,[8],inactive
same,outcome,[10],inactive
same,outcome,[12],inactive
same,outcome,[13],inactive
same,outcome,[14],inactive
same,outcome,[17],inactive
same,outcome,[18],inactive
Nc1ccc(Oc2ccc(N)cc2)cc1,outcome,"TIMP1, TIMP1 (gene 7076)",inactive
same,outcome,[1],inactive
same,outcome,[2],inactive
same,outcome,[3],inactive
same,AC50,[4],78.9 µM (active)
same,outcome,[5],inactive
same,outcome,[6],inactive
same,outcome,[7],inactive
same,outcome,[8],inactive
same,outcome,[10],inactive
same,outcome,[11],inactive
same,outcome,[12],inactive
same,outcome,[14],inactive
same,outcome,[15],inactive
same,outcome,[17],inactive
same,outcome,[18],inactive
CN(C)c1ccccc1,outcome,"TIMP1, TIMP1 (gene 7076)",inactive
same,outcome,[1],inactive
same,outcome,[2],inactive
same,outcome,[3],inactive
same,outcome,[4],inactive
same,outcome,[5],inactive
same,outcome,[6],inactive
same,outcome,[7],inactive
same,outcome,[8],inactive
same,outcome,[10],inactive
same,outcome,[11],inactive
same,outcome,[12],inactive
same,outcome,[13],inactive
same,outcome,[14],inactive
same,outcome,[15],inactive
same,outcome,[16],inactive
same,outcome,[17],inactive
same,outcome,[18],inactive
Oc1ccc2ccc3cccc4ccc1c2c34,outcome,"TIMP1, TIMP1 (gene 7076)",inactive
same,outcome,[1],inactive
same,outcome,[2],inactive
same,outcome,[3],inactive
same,outcome,[4],inactive
same,outcome,[5],inactive
same,outcome,[6],inactive
same,outcome,[7],inactive
same,outcome,[8],inactive
same,outcome,[10],inactive
same,outcome,[11],inactive
same,outcome,[12],inactive
same,outcome,[13],inactive
same,outcome,[14],inactive
same,outcome,[15],inactive
same,AC50,[16],35.6 µM (active)
same,AC50,[17],13.7 µM (active)
same,AC50,[18],13.1 µM (active)
